Potency and outcome data for 17 compounds are collected here from PubChem BioAssay (Tox21).

A short description of test [1]: qHTS assay for small molecules that induce genotoxicity in human embryonic kidney cells expressing luciferase-tagged ATAD5 - cell viability (AID 651634; calls by dose curve; further: nearly all actives have a fitted effect of over 25% in size; further: potency means the concentration at half of the fitted maximal effect). Summed up:
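Seeding of 2,000 HEK293T ATAD5-luciferase cells per well preceded pin-tool compound transfer. Plates sat 15.5 hr at 37C under 5% CO2, then fluorescence was read after 30 min with CellTiter-Fluor.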
Background: Quantitative high-throughput screening tests each substance at several concentrations.

The nature of test [2]: qHTS assay for small molecule disruptors of the mitochondrial membrane potential - cell viability (AID 720634; calls by dose curve; further: nearly all actives have a fitted effect of over 20% in size; further: potency means the concentration at half of the fitted maximal effect). Summed up:
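Measuring cytotoxicity alongside mitochondrial potential, the screen quantified ATP by luminescence in HepG2 cells after 1 hr compound incubation and a 30 min room-temperature CellTiter-Glo step.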

The nature of test [3]: qHTS assay for small molecule disruptors of the mitochondrial membrane potential (AID 720635). Further: potency means the concentration at half of the fitted maximal effect. Summed up: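 HepG2 cells (2,000/well) attached overnight at 37C, then took compound for 1 hr at 37C, 5% CO2. Mito-MPS dye was added for 30 min; fluorescence was read at 490/535 nm (monomers) and 540/590 nm (aggregates).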
A short description of test [4]: qHTS assay to test for compound auto fluorescence at 590 nm (red) in HepG2 cells (AID 720674). Summed up:
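Intrinsic compound fluorescence in the red window (Ex/Em 540/590 nm) is measured in attached HepG2 cells exposed for 1 hr, DMSO vehicle as baseline, benchmarked to Rose Bengal sodium.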

The nature of test [5]: qHTS assay to test for compound auto fluorescence at 535 nm (green) in HepG2 cells (AID 720675).
Test [6] can be described thus: qHTS assay to test for compound auto fluorescence at 460 nm (blue) in HEK293 cells (AID 720678). Summed up:
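Measured: blue fluorescence (Ex 405/Em 460 nm) of compound-treated HEK293 cells, incubated overnight at 37C with 5% CO2 and scaled to triamterene equivalents.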

Test [7] in a line: qHTS assay to test for compound auto fluorescence at 590 nm (red) in HEK293 cells (AID 720679). The method, boiled down: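 Using HEK293 cells at 2,000 per well, the screen added 23 nL of each compound after cell attachment and incubated overnight (37C, 5% CO2). The plate reader then captured red-label fluorescence, Ex/Em 540/590nm.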
The nature of test [8]: qHTS assay for small molecules that induce genotoxicity in human embryonic kidney cells expressing luciferase-tagged ATAD5 (AID 651632). Further: nearly all actives have a fitted effect of over 15% in size. Further: potency means the concentration at half of the fitted maximal effect. Summed up:
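Reporter cells (HEK293T) express luciferase-tagged ATAD5, a protein that accumulates after DNA damage. Treat 16 hr at 37C/5% CO2, add Amplite, wait 30 min at RT, and read luminescence.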

Test [9] can be described thus: qHTS assay for small molecule agonists of the p53 signaling pathway - cell viability (AID 651633; calls by dose curve; further: nearly all actives have a fitted effect of over 30% in size; further: potency means the concentration at half of the fitted maximal effect). The method, boiled down: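 p53RE-bla cells, seeded at 4,000 per well and rested 5 h at 37 C/5% CO2, received compounds in DMSO for 16 h at 37 C. CellTiter-Glo was then added, and luminescence was read after 30 min at room temperature to gauge cytotoxicity.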

Structures are written as SMILES. “And” between values parts separate entries of the source, which are not always exact repeats. Identical values can stand only once. Records with an inconclusive call do not appear. Where a structure was tested more than once in an assay, its records may differ in their call. The source made the active and inactive calls. Unless noted, the call rests on the fitted dose curve; in most records, active means well fitted curve in the direction sought with a large enough effect in the repeat runs; inconclusive means weak or mixed curves; inactive means no such curve, though single readings can be large; an effect the other way counts as inactive or inconclusive.

Turning to `CC(C)(c1ccccc1)c1ccc(O)cc1`, the Potency result in test [1] and in [6] was “inactive” each time. In addition, the Potency in [2] was 48.2 µM (active) and inactive; in [3], 3.04 µM (active) and 3.86 µM (active). Moreover, the result in test [4], in test [5] and in test [7] was inactive.

On to `OCCOCCO`, for which the Potency result in [8], in test [9], in test [1], in test [2] and in test [6] was “inactive” throughout. Besides, the result in test [4] and in test [7] was inactive.

On to `NN=C(N)N`, for which the Potency entry in [9], in test [1], in test [2], in [3] and in [6] was “inactive” in each case. The result in test [4] and in test [7] was inactive.

As to `O=C(O)CF`, the Potency entry in [9], in [1], in test [2], in test [3] and in test [6] was “inactive” in each case. The call in test [4] and in test [7] was inactive.

`CCC[CH2][Sn]([Cl])([Cl])[CH2]CCC`: the Potency in test [9] is 2.2 µM (active) and 969 nM (active); in test [1], 694 nM (active) and 34.4 nM (active). Besides, the call in [4], in [5] and in test [7] was inactive. Besides, the Potency entry in test [6] is “inactive”.

As for `CCCCCCCCCc1ccc(O)cc1`, the Potency in [2] is 17.4 µM (active); in test [3], 6.18 µM (active). The outcome in test [4], in test [5] and in [7] was inactive. Besides, the Potency result in [6] was “inactive”.

Take `O=S(=O)(O)C(F)(F)C(F)(F)C(F)(F)C(F)(F)C(F)(F)C(F)(F)C(F)(F)C(F)(F)F`: the Potency entry in test [8], in test [1] and in [6] was “inactive” each time. The Potency entry in test [9] was “inactive and 48.6 µM (active)”. Besides, the call in [4] and in [7] was inactive.

On to `CCOP(=O)(O)OCC` (tested in a mixture with another compound), for which the Potency entry in [8] and in test [6] was “inactive” in each case. The Potency entry in test [9] is “inactive and 60.6 µM (active)”; in test [2] it was “inactive and 60.6 µM (active)”; in test [3], 24.1 µM (active). Moreover, the compound was classed as inactive in [4], in test [5] and in test [7].

On to `Clc1cccc(Cl)c1`, for which the Potency entry in test [9], in test [1], in test [2], in test [3] and in test [6] was “inactive” each time. Moreover, the result in test [4], in [5] and in [7] was inactive.

Take `COc1ccc(O)c(C(C)(C)C)c1`: the Potency result in test [8], in [9], in test [1], in test [2] and in [6] was “inactive” each time. Also, the Potency in test [3] is 30.7 µM (active) and 24.3 µM (active). The result in test [4], in [5] and in test [7] was inactive.

For the compound `CCC(=O)Nc1ccc(Cl)c(Cl)c1`, the Potency result in test [9], in [1] and in test [6] was “inactive” in each case. For the same compound, the Potency in test [2] was 54.5 µM (active); in test [3] it was 31.3 µM (active) and 30.6 µM (active). For the same compound, the compound was classed as inactive in test [4], in test [5] and in test [7].

Take `CC(C)(c1ccc(OCC2CO2)cc1)c1ccc(OCC2CO2)cc1` (stereo unspecified): the Potency result in [8], in test [1] and in test [6] was “inactive” in each case. In addition, the Potency in test [9] is 61.9 µM (active) and 61.1 µM (active). The outcome in [4] and in test [7] was inactive.

As for `N#Cc1nn(-c2c(Cl)cc(C(F)(F)F)cc2Cl)c(N)c1S(=O)C(F)(F)F` (stereo unspecified), the Potency result in test [8], in test [9], in test [1] and in test [6] was “inactive” each time. Besides, the Potency is 10.6 µM (active) and 1.54 µM (active) in test [2]; 5.31 µM (active) and 1.54 µM (active) in test [3]. Further, the compound was classed as inactive in test [4] and in test [7].

Turning to `CNC(=O)CSP(=S)(OC)OC`, the Potency result in test [9], in test [1], in test [2], in [3] and in test [6] was “inactive” throughout. The call in test [4], in test [5] and in test [7] was inactive.

With `CC(C)(O)C(=O)Nc1ccc([N+](=O)[O-])c(C(F)(F)F)c1`, the Potency result in [8], in test [9], in [1] and in test [6] was “inactive” each time. In addition, the Potency in test [3] was 15.7 µM (active) and 17.8 µM (active). Moreover, the compound was classed as inactive in test [4], in test [5] and in [7].

Turning to `Oc1ccc(Cl)cc1Cc1ccccc1`, the Potency entry in [8] and in test [6] was “inactive” each time. Moreover, the Potency in test [9] was 55.1 µM (active); in test [2], 13.3 µM (active) and 21.7 µM (active) and 15.4 µM (active); in test [3], 5.96 µM (active) and 2.43 µM (active) and 1.55 µM (active). Besides, the compound was classed as inactive in test [4], in test [5] and in test [7].

As to `C=CC(=O)OCC(CC)(COC(=O)C=C)COC(=O)C=C`, the Potency in test [8] is 7.04 µM (active); in test [9], 35.3 µM (active); in test [1] it was 15.8 µM (active) and 19.3 µM (active); in [3] it was 62.8 µM (active). Besides, the Potency result in test [2] and in [6] was “inactive” throughout. For the same compound, the compound was classed as inactive in test [4], in [5] and in test [7].
